Bioassay records from PubChem BioAssay.
Spn DPM-DC inh – blocks S. pneumoniae diphosphomevalonate decarboxylase. purified DPM-DC, PK/LDH coupled NADH fluorescence. actives 0.49% (n = 65,000). calls only at 10 µM;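 active means the 320 compounds with the highest percent inhibition in the single-dose primary screen, excluding strongly autofluorescent ones, cut at about 32% in these data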;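 further: kinetic rate of NADH fluorescence loss reporting ADP formed by the decarboxylase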
MK inhibit – blocks S. pneumoniae mevalonate kinase. purified MK, PK/LDH-coupled NADH absorbance 340 nm. actives 0.48% (n = 65,000). inhibition, % at 10 µM. AID 555;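 active means ranked among the strongest by inhibition in the single 10 µM screen, a fixed top-ranked set picked for dose follow-up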
NADH enzymes – blocks coupling enzymes of NAD/NADH assays; coupled PK/LDH NADH assays, four targets; IC50, µM (series often up to 10 µM); actives 0.02% (n = 65,000); AID 774;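 active means single-dose screening hits from any of four coupled enzyme assays that gave an IC50 when retested across doses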;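 further: the DPM-DC format reads NADH fluorescence rather than 340 nm absorbance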
Autofluor 339 – intrinsic fluorescence of library compounds, ex339/em460 – biochemical, MLSMR library, data from DPM-DC assay, artefact control, profiling panel. compound autofluorescence, ex339/em460 nm, NADH buffer; hits give high values; 1 = no-compound wells, NADH background. fluorescence fold increase at 10 µM. actives 5.5% (n = 65,000). AID 709;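 active means at 10 µM, mean starting fluorescence two-fold or more over control wells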;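 further: signal is the first read of a kinetic run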
Spn PMK inh – S. pneumoniae PMK inhibition. actives 0.49% (n = 65,000). inhibition, % at 10 µM. purified PMK, PK/LDH-coupled NADH absorbance 340 nm;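 active means top-ranked compounds by inhibition in the single 10 µM screen, taking a fixed number of the strongest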
Numbers stand for hits; i = inactive; nt = not tested or not shown; + = active, no number. Most compounds without a hit are left out; they make up all but 6.6% or so of the library.

SMILES	Spn DPM-DC inh	MK inhibit	NADH enzymes	Autofluor 339	Spn PMK inh
Cc1nnc(C)c2c(C)n(C(C)c3ccccc3)c(C)c12 (stereo unspecified)	i	i	i	2.11	i
O=c1[nH]c(NCCCO)nc2c1C1(CCCC1)Cc1ccccc1-2	nt	i	i	2.1	i
O=C(c1ccc(Br)cc1)N1CCN(S(=O)(=O)c2ccccc2)CC1	i	i	i	i	i
CCN(CC)Cc1c(O)ccc2c(C)c(CC(=O)OC)c(=O)oc12	nt	i	i	2.4	i
CCCC1Cc2nc(N3CCCCC3)c(C#N)cc2CO1 (stereo unspecified)	nt	i	i	3.57	i
O=C(NCC1CCCO1)c1ccc2c(=O)n(CCc3ccccc3)c(=O)[nH]c2c1 (stereo unspecified)	i	i	i	i	i
COc1ccc(CN2CCCC(C(=O)N3CCCC3)C2)cc1 (stereo unspecified)	i	i	i	i	i
Cc1cccc(-c2nc(C#N)c(N3CCCCCC3)o2)c1	nt	i	i	3.8	i
CC(C)(C)c1[nH]nc2c1C(Cc1ccccc1)C(C#N)=C(N)O2 (stereo unspecified)	i	i	i	i	i
O=c1c2ccccc2nc(COc2ccccc2)n1/N=C/c1ccco1	i	i	i	i	i
CCCCCCOC(=O)C(C#N)c1nc2ccccc2nc1N1CCN(CC)CC1 (stereo unspecified)	i	i	i	i	i
COc1cccc(CNC(=O)CCNS(=O)(=O)c2cccs2)c1	i	i	i	i	i
COc1ccc2c(c1)CCc1c(C(=O)Nc3ccc(OC)c(OC)c3)noc1-2	i	i	i	2.2	i
COc1ccc(N2C(=O)C3CCCN3C2c2ccccc2Cl)cc1 (stereo unspecified)	i	i	i	i	i
O=C(NCCCO)c1ccc2[nH]c3ccccc3c2c1	i	i	i	2.73	i
c1ccc(-c2nc3cc(Oc4ccc5oc(-c6ccccn6)nc5c4)ccc3o2)nc1	i	i	i	i	i
CCc1ccc(OCc2nnc(SCC(=O)NCc3ccco3)o2)cc1	i	i	i	i	26.0
COc1ccc(OC)c(-c2cc(C(=O)Nc3c(C)nn(Cc4ccccc4)c3C)no2)c1	i	i	i	i	i
O=C(Cn1cc2c(n1)CCCCC2)NCc1ccccn1	i	i	i	i	i
Cc1ccc(-c2nc(NC(=O)CSc3nnc(C)s3)ns2)cc1	i	i	i	i	i
Cc1c(NC(=O)CSc2ccccc2C(=O)Nc2cccnc2)c(=O)n(-c2ccccc2)n1C	i	i	i	i	i
Cn1c(SCc2ccc3c(c2)OCO3)nnc1-c1ccccc1	i	i	i	i	i
O=C1c2oc3ccc(F)cc3c(=O)c2C(c2ccccc2)N1CC1CCCO1 (stereo unspecified)	i	i	i	i	i
Cc1cc(NC(=O)c2cc(C)on2)no1	i	i	i	i	i
COc1ccc2nc3oc(C(=O)N4CCC(C(N)=O)CC4)cc3cc2c1	nt	i	i	5.11	i
SMILES	Spn DPM-DC inh	MK inhibit	NADH enzymes	Autofluor 339	Spn PMK inh
Cc1[nH]c(C(=O)N2CCCCC2)c(C)c1C(=O)NC1CCCCC1	i	i	i	i	i
CCOC(=O)c1cc2oc(C(c3nnnn3C3CCCCC3)N3CCOCC3)cc2[nH]1 (stereo unspecified)	i	i	i	i	i
CCOC(=O)CSc1nnc(N)s1	i	i	i	i	i
CCN(CC)c1ccc2c(c1)oc(=O)c1c(Cl)cc(=O)oc12	i	i	i	i	i
CCOC(=O)c1cc2c(ccn2C)n1CC(=O)N1CCN(c2ccccc2OC)CC1	i	i	i	i	i
N#Cc1c(C(F)(F)F)cc(C2CC2)[nH]c1=O	nt	i	i	2.1	i
C=C(C)CSc1nc2c(cc1C#N)CCC2	i	i	i	i	i
COCc1cc(C)nc(NC2CCCCC2)c1C#N	nt	i	i	3.7	i
COc1ccc(N2CCN(C(c3ccco3)c3sc4nc(C)nn4c3O)CC2)cc1 (stereo unspecified)	i	i	i	i	27
OCCNc1nc(-c2ccccc2)c2ccccc2n1	nt	i	i	2.4	i
CCOC(=O)C1CCN(C(=O)CN(c2ccc3c(c2)OCO3)S(C)(=O)=O)CC1	i	i	i	i	i
O=C(COc1ccccc1)Nn1cnc2ccccc21	i	i	i	i	i
COc1ccc(OC)c(N(CC(=O)Nc2ccc3c(c2)OCCO3)S(C)(=O)=O)c1	i	i	i	i	i
CCNc1nnc(-c2ccccc2OC)s1	nt	i	i	2.1	i
COc1ccc2cc3cc(C(=O)NCc4ccc5c(c4)OCO5)oc3nc2c1	nt	i	i	5.07	i
CCOC(=O)C1CCCN(Cc2cc(OC)c(O)c(OC)c2)C1 (stereo unspecified)	i	50	i	i	i
CCCN(CCC)S(=O)(=O)c1ccc(C(=O)Nc2nnc(-c3cccc(OC)c3)o2)cc1	nt	i	i	2.12	i
CCOC(=O)c1cccc(NC(=O)c2cc3sccc3n2C)c1	i	i	i	i	i
COc1ccccc1CNC(=O)c1cnc2sccn2c1=O	i	i	i	i	i
O=c1oc2cc(O)ccc2c2oc3cc(O)ccc3c12	nt	i	i	2.4	i
Cc1nnc(NCc2ccco2)c2ccccc12	i	i	i	i	i
Cc1ccc(C)c(/C(O)=C2\C(=O)C(=O)N(CCCN(C)C)C2c2cccnc2)c1 (stereo unspecified)	i	i	i	i	i
COc1ccccc1C(c1nnnn1C(C)(C)C)N1CCN(Cc2ccncc2)CC1 (stereo unspecified)	i	i	i	i	27.0
COc1ccc2c(c1)CCc1c(C(=O)Nc3ccn(Cc4ccc(C)cc4)n3)noc1-2	i	i	i	i	i
CCCCn1c2nc3ccccc3nc2c2c(=N)oc(C)nc21	nt	i	i	2.21	i
SMILES	Spn DPM-DC inh	MK inhibit	NADH enzymes	Autofluor 339	Spn PMK inh
c1ccc2c(c1)ncc1cccn12	nt	i	i	2.1	i
CCOc1ccc(-c2nc(C#N)c(NCc3ccc4c(c3)OCO4)o2)cc1	i	i	i	i	i
Cc1c(C(=O)N2CCOCC2)sc(NC(=O)c2ccc3c(c2)OCO3)c1C#N	i	i	i	i	i
CC(C)OCCCn1c(=N)c(C(N)=S)cc2c(=O)n3ccccc3nc21	i	i	i	i	i
Cc1sc2nc3c4ccccc4c(NCc4ccco4)nn3c(=O)c2c1C	nt	i	i	4.7	i
CCCCOn1c(C)c(C(=O)OCC)c2c3nonc3ccc21	i	i	i	2.6	i
O=c1oc2cc(O)ccc2c2c1CCCC2	nt	i	i	2.1	i
C=C(C)COc1ccc2c(C)c(CC(=O)OC)c(=O)oc2c1C	nt	i	i	3.8	i
CSC1=NCCN1C(=O)Cc1cccs1	i	i	i	i	i
COc1ccc(-c2cc(C(F)(F)F)n3nc(C(=O)O)nc3n2)cc1	i	i	i	2.9	i
O=C(CC1(C(F)(F)F)OCCO1)Nc1ccc2c(c1)OCO2	i	i	i	i	i
COc1ccc(-c2nc(C#N)c(NCCCN3CCOCC3)o2)cc1	nt	i	i	2.1	i
O=C(Nc1cccc(-c2nc3cccnc3s2)c1)c1ccco1	i	i	i	i	i
